This note sets out measurements from PubChem BioAssay (NCATS).

Inconclusive results are not listed. Values without a mark were called inactive. Activity calls are given as the source filed them. Calls come from the whole dose curve; as a rule, active = well fitted cell-killing curve with a large enough effect; inconclusive = small, poorly fitted or top-dose-only effect; inactive = flat fitted curve, though single readings scatter.
Potency is the fitted concentration of half-maximal effect.

This assay can be described thus: Cell Viability - LYMP1-002 - Assay at 16 hr (AID 948).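 For activity change, negative = cytotoxicity: 0% = DMSO alone and full effect = 92 µM tetraoctylammonium bromide.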 The note with it: LYMP1-002 lymphoblastoid cell viability; series mostly up to 92.2 µM; activity change, negative = cytotoxicity: at the top concentration. The text has this: NIH Chemical Genomics Center [NCGC]
NIH Molecular Libraries Screening Centers Network [MLSCN]
National Institutes of Environmental Health Sciences [NIEHS]
National Toxicology Program [NTP]
We have developed a 1536-well cell-based assay for quantitative high throughput screening (qHTS) against a number of cell lines to determine in vitro cytotoxicity of small molecules. This particular assay uses a human lymphoblastoid cell line (LYMP1-002) purchased from Coriell Institute for Medical Research.
NCGC Assay Protocol Summary:
The CellTiter-Glo luminescent cell viability assay (Promega) is a homogeneous method to measure the number of viable cells in culture. The end point readout of this assay is based on quantitation of intracellular ATP, an indicator of metabolic activity, using the luciferase reaction. Luciferase catalyzes the oxidation of beetle Luciferin to oxyluciferin and light in the presence of ATP. The luminescent signal is proportional to amount of ATP present.
Using the CellTiter-Glo luminescent cell viability assay, the amount of cellular ATP was measured in the lymphoblastoid cell line with complete culture medium following compound treatment for 16 hours. The assay was performed in opaque white Kalypsys 1536-well plates. In the screen, tetraoctylammonium bromide was used as positive control. Library compounds were measured for their ability to cause acute toxicity in the cell line, as reflected by a decrease in intracellular ATP levels, in a concentration-dependent manner. […] AC50 values were determined from concentration-response data modeled with the standard Hill equation.
qHTS protocol for CellTiter Glo lymphoblastoid cellular assay
[Step] [Parameter] [Value] [Description]
1. Reagent; 5 uL; 2500 lymphoblastoid cells/well
2. Time; 5 hr; 37 C incubation
4. Controls; 23 nL; Tetraoctylammonium bromide 6.4pM to 92 uM
5. Time; 16 hr; 37 C incubation
6. Reagent; 5 uL; CellTiter Glo reagent
7. Time; 30 min; Room Temperature
8. Detection; Luminescence; Viewlux plate reader
Keywords: cell viability, cytotoxicity, lymphoblastoid cell line, luminescence, NTPHTS, NTPHTS_NCGC, NIEHS, DSSTox, MLSMR, MLSCN, NIH Roadmap, qHTS, NCGC
In the case of `C=C(C)c1ccccc1`, the “activity change, negative = cytotoxicity” value was -1.95%.
Same read-out and setting: the figure for `O=Cc1ccc(Cl)c(Cl)c1` is -3.85%; for `CCCCCC/C(C=O)=C\c1ccccc1` it is -1.7%.
Regarding `CC(=O)Nc1ccc(C(=O)CCl)cc1`, the Potency was 25.1 µM (active).
On to `CN(C)c1ccc(C2(c3ccc(N(C)C)cc3)OC(=O)c3cc(N(C)C)ccc32)cc1`, for which the “activity change, negative = cytotoxicity” value is -0.143%.
On to `CN1[C@H]2CC(OC(=O)[C@H](CO)c3ccccc3)C[C@H]1[C@H]1O[C@H]12` (some centres undefined), for which the Potency result is “inactive”.
On to `ClC1=C(Cl)C(Cl)(Cl)C(Cl)=C1Cl`, for which the “activity change, negative = cytotoxicity” value was -2.15%.
Still for that read-out and setting: in the case of `c1ccc2c(c1)ccc1cc3c(ccc4ccccc43)cc12` it was -4.26%.
As to `O=[N+]([O-])c1cc([N+](=O)[O-])c2ccc(S(=O)(=O)O)cc2c1O`, the “activity change, negative = cytotoxicity” value is 1.71%.
Still for that read-out and setting: the figure for `CO[C@H]1/C=C/O[C@@]2(C)Oc3c(C)c(O)c4c(O)c(c5c(c4c3C2=O)NC2(CCN(CC(C)C)CC2)N=5)=NC(=O)/C(C)=C\C=C\[C@H](C)[C@H](O)[C@@H](C)[C@@H](O)[C@@H](C)[C@H](OC(C)=O)[C@@H]1C` is -23.7%.
In the case of `O=C(/C=C/c1ccc(O)c(O)c1)OC1C[C@](O)(C(=O)O)C[C@@H](O)[C@H]1O` (some centres undefined), the Potency entry is “inactive”.
Regarding `c1ccc2c(c1)-c1cccc3c1c-2cc1ccccc13`, the “activity change, negative = cytotoxicity” value was -3.36%.
On the same count and under the same terms, in the case of `C/C=C1\C(=O)C[C@H]2[C@@H]3CCC4=CC(=O)CC[C@]4(C)[C@H]3CC[C@]12C` it was -28.2%.
As to `Oc1ccc2cc(SSc3ccc4cc(O)ccc4c3)ccc2c1`, the Potency is 50.1 µM (active).
On the same count and under the same terms, in the case of `Cc1cc(O)c(C(C)(C)C)cc1Sc1cc(C(C)(C)C)c(O)cc1C` it was 50.1 µM (active); in that of `CCC(C)Nc1ccc(NC(C)CC)cc1` (centres undefined), 15.8 µM (active).
For the compound `CC/C(=C(\c1ccccc1)c1ccc(OCCN(C)C)cc1)c1ccc(O)cc1`, the “activity change, negative = cytotoxicity” value is -20.4%.
On the same count and under the same terms, in the case of `Cc1cccc(O)c1C` it was -1.11%; in that of `Nc1ccc2cc3ccccc3cc2c1`, -10.8%.
Consider `O=C1OC2(c3cc(Br)c(O)c(Br)c3Oc3c2cc(Br)c(O)c3Br)c2c(Cl)c(Cl)c(Cl)c(Cl)c21`, for which the “activity change, negative = cytotoxicity” value is -25.2%.
Still for that read-out and setting: in the case of `O=C(OCC(COC(=O)c1ccccc1)(COC(=O)c1ccccc1)COC(=O)c1ccccc1)c1ccccc1` it was 5%.
On the same count and under the same terms, the figure for `O=C=Nc1ccc(Cc2ccc(N=C=O)cc2)cc1` is 2.25%.
Regarding `CCCCCCCC[N+](CCCCCCCC)(CCCCCCCC)CCCCCCCC`, the Potency was 6.31 µM (active).
In the case of `Cc1cc(Nc2ccc(O)cc2)ccc1N`, the “activity change, negative = cytotoxicity” value is -27.4%.
